Shown are actives, neighbours in structure and some others; about 4.1% of the full set was active somewhere.
BoNT F protease – BoNT/F light chain protease inhibitors, primary screen, biochemical, flow cytometry, MLPCN library. Multiplex microsphere protease cleavage assay. inhibition, % at 10 µM. 360,000 tested, 0.22% active. AID 588497, 2011; in the data active means inhibition above about 35%, passing the limit was not always enough; inconclusive means no clear call, values can overlap the other calls; further: plate controls were buffer without enzyme for full effect and enzyme alone for no effect
Anthrax LF prot – Bacillus anthracis LF protease inhibitors, primary screen, biochemical, multiplex microsphere, MLPCN library; multiplex microsphere protease cleavage assay; inhibition, % at 10 µM; Lethal factor (Bacillus anthracis), P15917; 360,000 tested, 0.12% active; further: plate controls were buffer without enzyme for full effect and enzyme alone for no effect
Autofluor counter – compound fluorescence in toxin protease inhibitor counterscreen; fluorescence intensity (no concentration beside the values); compound autofluorescence counterscreen, microsphere flow cytometry; active compounds read high; AID 624483; 360,000 tested, 3.1% active; in the data active means fluorescence intensity above about 16000; inconclusive means no clear call, values can overlap the other calls
BoNT-A LC inh2 – BoNT/A light chain protease inhibitors, primary screen, biochemical, flow cytometry, MLPCN library. Botulinum neurotoxin type A light chain protease (Clostridium botulinum A str. ATCC 3502). multiplex microsphere protease substrate cleavage. inhibition, % at 10 µM. 360,000 tested, 0.17% active; further: plate controls were buffer without enzyme for full effect and enzyme alone for no effect
MazF activator – activators of E. coli MazEF toxin-antitoxin RNase, primary screen, biochemical, fluorescence, uHTS | Endoribonuclease toxin MazF (Escherichia coli (strain K12)), P0AE70 | AID 504720, 2011 | FAM/BHQ RNA-DNA oligo cleavage fluorescence, 5 h | 350,000 tested, 0.32% active | activation, % at 20 µM; in the data active means activation above about 50%
DUSP3 inh – VHR1 phosphatase inhibitors, primary screen, biochemical, absorbance, uHTS; AID 1654, 2009; recombinant VHR phosphatase, pNPP absorbance; 290,000 tested, 0.52% active; inhibition, % at 13.3 µM; Dual specificity protein phosphatase 3 (Homo sapiens), P51452; in the data active means inhibition above about 50%
Starred values were filed as active, the others as inactive; i = inactive; ? = inconclusive; . = no result shown. Unless noted, no stated cut-off is given here; in the data, active means inhibition above about 30%; inconclusive means no clear call, values can overlap the other calls; inactive means below that.

SMILES	BoNT F protease	Anthrax LF prot	Autofluor counter	BoNT-A LC inh2	MazF activator	DUSP3 inh
CC(Sc1nnc(-c2cccnc2)n1N)C(=O)NCCC1=CCCCC1 (stereo not drawn)	11.2	4.7	4430	0.8	-3.2	.
CC(C)CCP(=O)(O)c1ccccc1	3.3	2.4	22957*	0.8	-0.5	-29.5
CCCCn1c(=N)n(CC(=O)c2ccco2)c2ccccc21	-4.6	-6.4	5655	0.0	-5.5	9.1
CCOc1ccc(C(=O)Nc2ccc(NC(=O)c3ccco3)c(Cl)c2)cc1Br	0.4	-1.5	22914*	?	28.2	27.0
CC(=Nc1ccc2c(c1)CCC2)c1c(O)n(C2CCCCC2)c(=O)[nH]c1=O	3.3	-3.8	15927	0.9	-21.7	13.8
Cc1cc2ccccc2c(=O)n1CC(=O)N1CCN(c2cccc(Cl)c2)CC1	-5.3	-1.6	2807	0.1	10.7	7.9
CC(C)CNC(=S)NC1CCCC1	-4.1	-2.2	20457*	?	-6.8	-10.2
Cc1nn(C2CCOC(C)(C)C2)c2c1C(c1ccc(OC(C)C)cc1)SCC(=O)N2 (stereo not drawn)	-1.5	0.0	21930*	0.0	-7.2	17.3
Cc1csc(NC(=O)CSc2nc3sc(C)c(C)c3c(=O)[nH]2)n1	-7.7	-2.4	3198	0.6	-13.5	-23.4
Cc1nn(Cc2c(F)c(F)c(F)c(F)c2F)c(C)c1NC(=O)c1ccc(COc2ccccc2Cl)o1	14.6	0.5	19196*	15.0	-5.1	28.7
CCN1CC2CCCC3(C1)C(=O)NC1(CCCCC1)N=C23 (stereo not drawn)	-1.2	0.1	21486*	-1.8	-1.3	-15.9
O=C(Nc1cccc(-c2cn3cccnc3n2)c1)c1ccco1	-2.2	-4.4	10527	-1.4	-9.6	6.8
NC(=O)C1CCN(c2nc(C3CC3)nc3c2nnn3Cc2ccccc2Cl)CC1	-4.7	-3.4	25043*	?	-0.6	8.4
COc1ccccc1/C=C/CN1CCC(Oc2ccc(C(=O)N3CCCC3)cc2)CC1	-0.3	-1.1	6772	-1.6	0.1	52.8*
Cc1cccn2c(=O)c(C=O)c(N3CC(C)OC(C)C3)nc12 (stereo not drawn)	-1.0	-4.8	3926	0.4	12.8	10.3
O=C(Nc1ccccc1)N(CCCN1CCOCC1)Cc1ccccc1F	-2.0	2.9	2929	-0.2	6.0	10.4
C[C@@H]1CN([C@H](C)CO)C(=O)c2cc(NC(=O)Cc3cn(C)c4ccccc34)ccc2O[C@H]1CN(C)S(=O)(=O)c1ccc(F)cc1	4.5	-3.5	2788	0.9	-13.1	.
CCCCS/C(=C(/C#N)C(N)=O)c1cc2c([nH]1)CCCC2	-0.5	-3.1	22456*	?	6.6	8.6
CCCOc1ccc(-c2nnn(CC(=O)N3CCCCC3)n2)cc1	-7.9	1.5	4558	-0.2	-2.4	-3.9
C=CCn1c(CCNC(=O)c2cccs2)nnc1SCC(=O)c1ccc(Br)cc1	-0.5	1.1	20927*	-1.1	-1.6	15.8
Cc1ncoc1C(=O)NC1CC(C)(C)Cc2c1cnn2-c1ccc(F)cc1 (stereo not drawn)	-0.8	-0.7	5666	0.1	-4.2	53.4*
O=C(CCc1ccc(S(=O)(=O)N2CCOCC2)cc1)N1CCCC1	-3.2	-2.0	23425*	?	4.0	7.2
COc1cc(C(=O)N2CCN(C(=O)c3cc(-c4ccc(Br)cc4)n[nH]3)CC2)cc(OC)c1OC	-6.5	-1.2	5784	0.7	8.3	3.9
COC(=O)C1C(=O)C2=C(CC1C)NC(C)=C(C(=O)OC1CCCC1)C2c1ccc(N(C)C)cc1 (stereo not drawn)	8.1	-0.8	4102	0.6	-8.2	-7.5
OC(c1ccccc1)c1nc(-c2cncnc2)cs1 (stereo not drawn)	-2.2	-1.3	3405	0.0	.	.
SMILES	BoNT F protease	Anthrax LF prot	Autofluor counter	BoNT-A LC inh2	MazF activator	DUSP3 inh
Cc1nc(N2CCN(C)CC2)c2c(C)c(C(=O)Nc3ccc(F)cc3)sc2n1	-1.0	-4.8	3594	0.4	-3.8	54.6*
Cc1cnc(C(=O)OCc2cc(=O)n3c(C)cccc3n2)cn1	-5.8	-2.3	3561	0.9	5.1	.
COc1ccc2c3c(cccc13)C(=O)CC2	-8.2	-5.6	3036	11.1	i	24.4
O=C(CN1C(=O)COc2ccccc21)NCCCN1CCN(c2ccccc2F)CC1	3.3	-3.0	4068	1.5	-6.5	-14.4
CC(C)C[C@H]1CN(CCCC[C@H]2CNC(=O)C(=O)N2CCc2ccccc2)C(=O)C(=O)N1CCc1ccc(O)cc1	-8.9	-12.1	6059	-1.2	.	.
Cc1nnc(N2CCCC(C(=O)NCc3ccc(OC(C)C)cc3)C2)c2nn(-c3ccccc3)c(C)c12 (stereo not drawn)	13.3	-3.5	24028*	-11.1	88.4*	6.5
CCOC(=O)c1ccc2nc(C)c(C)nc2c1	-12.9	-0.4	4388	-0.4	5.2	27.1
Cc1ccc(S(=O)(=O)Cc2ccc(C(=O)N3CCCC3)o2)cc1	-10.0	-5.8	6159	-0.6	3.0	4.0
Cc1ccc(C(=O)NCCc2nnc3ccc(SCC(=O)NCc4ccc(F)cc4)nn23)cc1	9.5	-0.4	5247	1.3	-10.2	57.1*
Cc1[nH]c2ccccc2c1/C=C(\C#N)C(=O)NCc1ccccc1	-25.0	7.4	11132	52.8*	105.7*	-4.8
COc1ccccc1NC(=O)CN1CCN(Cc2ccccc2)CC1	-4.8	-5.1	16872*	-1.5	-3.9	13.4
COc1ccccc1-c1nnc2n1N=C(c1ccc(O)c(O)c1)CS2	-2.2	-2.7	15681	1.3	5.5	9.5
CCN(CC)CCOC(=O)C1(c2ccccc2)CCCC1	-6.4	-2.0	10889	-1.4	2.7	0.0
COc1cc2c(C(=O)N(C)c3ccc(F)cc3)cn(C)c(=O)c2cc1OC	0.4	0.8	3585	-1.6	-1.5	16.5
COc1ccccc1C/C(N)=N/OC(=O)COc1ccccc1C	-22.6	-1.2	6902	-1.5	2.2	7.6
CC(=O)Nc1nonc1-c1ccccc1	-2.7	0.1	20934*	?	-1.8	31.9
NNC(=O)c1sc(-c2ccc(Cl)cc2)cc1N	-18.4	-8.6	4648	3.1	-4.3	51.3*
Cc1ccc(C)c(S(=O)(=O)C(C#N)c2nc3ccccc3nc2N2CCCC2)c1 (stereo not drawn)	7.7	-13.9	20606*	3.3	10.2	0.3
COc1ccc(-c2noc(C3CCCN(C(=O)c4c(F)cccc4F)C3)n2)cc1OC (stereo not drawn)	-11.8	-2.9	3255	4.9	7.4	17.9
O=CN1CCC(=O)N(Cc2ccccc2)c2ccccc21	-5.7	-1.8	24835*	?	-0.3	13.5

Bioassay records from PubChem.
